Assay outcomes (PubChem BioAssay)
TWEAK Fn14 block: inhibitors of TWEAK-Fn14 signaling, primary screen, luciferase reporter cells, uHTS | AID 1159606, 2016 | 2% of 360,000 active | TWEAK-stimulated Fn14 reporter cells, luciferase luminescence, 8 h | inhibition, % at 10 µM; in the data active = inhibition above about 50%
EWS-Fli inh: EWS/Fli-driven NR0B1 reporter inhibitors, primary screen, A673 cells, NR0B1 luciferase, luminescence, MLPCN library. viability-normalised. inhibition, % at 12.6 µM. 0.67% of 350,000 active;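 active = mean inhibition of at least 50% after viability correction, with every replicate also passing that limit; inconclusive = mean reaches 50% but only one of two replicates passes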;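 note: firefly luciferase signal divided by Alamar Blue viability fluorescence both relative to DMSO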
TROY NFkB inh: inhibitors of TROY-driven NF-kB signaling, primary screen, Q293 LMP1-TROYcd cells, NF-kB luciferase, uHTS. Q293 LMP1-TROYcd NF-kB luciferase reporter, 4 h. inhibition, % at 10 µM. 0.98% of 360,000 active;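 active = compounds whose plate-normalised and pattern-corrected inhibition of the luciferase reporter signal at the single screening dose is 50% or more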
LGR2 inh: inhibitors of bursicon-induced LGR2 CRE-luciferase signal, primary screen, cell-based, HEK293, CRE-luciferase reporter, bursicon stimulation. bursicon-stimulated, 4 h. 0.35% of 380,000 active. inhibition, % at 9.99 µM;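 active = drop in luminescence signal, shown as inhibition above about 50% in the replicate tests, limit read from the data, passing the limit was not always enough; inconclusive = probably only some replicates passing the limit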;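 note: agonist challenge used bursicon conditioned medium at about half maximal strength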
EBV LMP1 NFkB: EBV LMP1-driven NF-kappaB luciferase reporter inhibitors, primary screen, cell-based, luminescence, single point; LMP1-induced NF-kappaB luciferase reporter cells; inhibition, % at 12.5 µM; 0.69% of 350,000 active; in the data active = inhibition above about 41%; inconclusive = no clear call, values can overlap the other calls
DNA binder FP: DNA binders by acridine orange displacement, dose response, counter-screen for EWS/Fli inhibitor project, biochemical, fluorescence polarization, cherry-pick; salmon sperm DNA acridine orange fluorescence polarization; shares compounds with EWS-Fli inh; 2% of 640 active; AID 720586, 2013; AC35, µM (series often up to 68 µM);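 active = fitted curve reaches a 35% signal fall AC35 below twice the sample's top valid tested dose, actives reach about 48 µM in these data; inactive = the rest, including activity in the rising direction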;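 note: lower polarization ratio signals compound binding to DNA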
Large screens that a line does not name were inactive (follow-up assays come after a bar, where shown). This is a sample that favours compounds with a hit; in the whole collection about 2.5% have one here.

O=C(O)c1ccc(N/N=C/c2ccc3nccnc3c2)cc1	TWEAK Fn14 block 102, EWS-Fli inh 84, TROY NFkB inh 54, LGR2 inh 96, EBV LMP1 NFkB 82 | DNA binder FP inactive
C(=N\Nc1nc2ccccc2[nH]1)/c1ccccn1	TWEAK Fn14 block 100, EWS-Fli inh 70, TROY NFkB inh 82, LGR2 inh 90 | DNA binder FP inactive
COc1ccc2c(c1)c1c(c(=O)n(-c3ccc(C)cc3)c(=O)n1CC(=O)NCC1CCCO1)n2C (configuration not stated)	none
CCCCNC(=O)C(c1ccc(OCC(=O)OC)c(C(=O)OC)c1)N(CCOC)C(=O)CCCCCN1C(=O)NC(c2ccc(-c3ccccc3)cc2)C(C(=O)OCc2ccccc2)=C1C (configuration not stated)	EWS-Fli inh 59 (no result: TWEAK Fn14 block, TROY NFkB inh, EBV LMP1 NFkB) | DNA binder FP inactive
CNC(=O)CSc1nc2cc(S(=O)(=O)Nc3ccccc3OC)ccc2o1	none
Cc1noc(C)c1S(=O)(=O)N(C)C[C@H]1Oc2ccc(NC(=O)Nc3ccccc3)cc2CC(=O)N([C@H](C)CO)C[C@@H]1C	none (no result: TWEAK Fn14 block, TROY NFkB inh, EBV LMP1 NFkB)
O=C(N/N=C/c1cnc(N2CCCCC2)s1)c1ccc(C(F)(F)F)cc1	EWS-Fli inh 54 | DNA binder FP inactive
CCCN1[C@@H]2c3ccc(-c4ccccc4F)c(=O)n3C[C@H]1[C@H](CO)[C@H]2C(=O)NCC	none (no result: TWEAK Fn14 block, TROY NFkB inh, EBV LMP1 NFkB)
O=S1(=O)c2ccc(Br)cc2N2CCC[C@@H]2CN1Cc1ccc(Cl)cc1	none
CCc1ccc(/C=C2\SC(=S)N(CCCC(=O)N3CCN(C)CC3)C2=O)cc1	EWS-Fli inh 69 | DNA binder FP inactive
C[C@H]1CN([C@@H](C)CO)C(=O)CCCn2cc(nn2)CO[C@@H]1CN(C)Cc1cccc(C(F)(F)F)c1	none (no result: TWEAK Fn14 block, TROY NFkB inh, EBV LMP1 NFkB)
Cc1ccc(OCCNC(=O)c2cccc(S(=O)(=O)NCc3ccccc3)c2)cc1	EWS-Fli inh 56, TROY NFkB inh 67 | DNA binder FP inactive
O=C(O)c1ccc(N/N=C/c2ccc(OC(=O)c3cccc(Cl)c3)cc2)cc1	EWS-Fli inh 64, TROY NFkB inh 53, LGR2 inh 80, EBV LMP1 NFkB 61 | DNA binder FP inactive
C(=C\c1ccccc1)/CN1CCN(C(CCc2ccccc2)c2nnnn2-c2ccc3c(c2)OCCO3)CC1 (configuration not stated)	none (no result: EBV LMP1 NFkB)
COCCCNc1ccn2nc(-c3ccccc3)cc2n1	TWEAK Fn14 block 72, EWS-Fli inh 57, LGR2 inh 72 (no result: EBV LMP1 NFkB) | DNA binder FP inactive
CNc1cc(-n2nc(C)cc2-c2ccccc2)ncn1	none (no result: EWS-Fli inh, LGR2 inh)
COc1cc(/C=C2/CCCC(C(=O)C(F)(F)F)=C2O)ccc1O	none
O=C(CN1CCOCC1)N[C@@H]1CC[C@H](CCNC(=O)C2CCC2)O[C@H]1CO	none (no result: TWEAK Fn14 block, TROY NFkB inh, EBV LMP1 NFkB)
COc1ccc(NC(=O)N(C)C[C@@H]2OCCCC[C@@H](C)Oc3ccc(NC(=O)Nc4cccc5ccccc45)cc3C(=O)N([C@H](C)CO)C[C@@H]2C)cc1	none (no result: TWEAK Fn14 block, TROY NFkB inh, EBV LMP1 NFkB)
C/C(=N\NC(=O)c1ccc(O)cc1)c1ccc2c(c1)OCCO2	none
CCOc1ccc(/C=C2\CCc3ccccc3C2=O)cc1	TWEAK Fn14 block 90, EWS-Fli inh 70, TROY NFkB inh 70, LGR2 inh inconclusive | DNA binder FP inactive
COc1ccc(C=C2CCc3ccccc3C2=O)cc1	TWEAK Fn14 block 94, EWS-Fli inh 70, TROY NFkB inh 61 (no result: EBV LMP1 NFkB) | DNA binder FP inactive
CCc1ccc(N2C=C(C(=O)OC)C(c3ccc(OC)cc3)C(C#N)=C2N)cc1 (configuration not stated)	EWS-Fli inh 54 (no result: TWEAK Fn14 block, TROY NFkB inh, EBV LMP1 NFkB) | DNA binder FP inactive
O=c1[nH]c2cc(Cl)c(Cl)cc2o1	none
COc1ccc(C(C)(O)c2nc(-c3cccc(C#N)c3)cs2)cc1 (configuration not stated)	none (no result: EBV LMP1 NFkB)
O=C(C[C@H]1C=C[C@H](NC(=O)c2ccccn2)[C@H](CO)O1)NCc1cccc(F)c1	none (no result: TWEAK Fn14 block, TROY NFkB inh, EBV LMP1 NFkB)
CC1(C)N=C(N)N=C(N)N1c1ccc(CCCCc2ccccc2)cc1	EWS-Fli inh 57, EBV LMP1 NFkB 54 | DNA binder FP inactive
COc1ccc(CN(C)C[C@H]2Oc3ccc(NC(=O)NC4CCCCC4)cc3C(=O)N([C@@H](C)CO)C[C@H]2C)cc1	none (no result: TWEAK Fn14 block, TROY NFkB inh, EBV LMP1 NFkB)
O=C(C[C@@H]1C[C@H]2c3cc(NS(=O)(=O)c4ccc(F)cc4)ccc3O[C@H]2[C@H](CO)O1)NCc1ccc(-c2ccccc2)cc1	EWS-Fli inh 56 (no result: TWEAK Fn14 block, TROY NFkB inh, EBV LMP1 NFkB) | DNA binder FP inactive
CCc1ccc(/C=C2\SC(=S)N(CCCC(=O)NCCCN3CCOCC3)C2=O)cc1	EWS-Fli inh 85 | DNA binder FP inactive
O=C(NC1CCCC1)C(c1ccccc1)n1c(-c2cccs2)nc2ccccc21 (configuration not stated)	none (no result: TWEAK Fn14 block, TROY NFkB inh, EBV LMP1 NFkB)
O=C(NC1CCCC1)C(c1ccccc1)n1c(CSCCOc2ccccc2)nc2ccccc21 (configuration not stated)	EWS-Fli inh 60 (no result: TWEAK Fn14 block, TROY NFkB inh, EBV LMP1 NFkB) | DNA binder FP inactive
CCC1=Nc2cc(C(=O)NCC3CCCO3)ccc2Sc2ccc(Br)cc21 (configuration not stated)	EWS-Fli inh 55 | DNA binder FP inactive
O=C(O)c1cccc(N/N=C/c2cccs2)c1	EWS-Fli inh 85, LGR2 inh 100, EBV LMP1 NFkB 57 | DNA binder FP inactive
O=C(c1cccc(S(=O)(=O)NCc2ccccc2)c1)N1CCN(c2ccccc2)CC1	EWS-Fli inh 52 | DNA binder FP inactive
COc1ccc(S(=O)(=O)N2CCCc3nc(-c4ccc(F)cc4)ccc32)cc1	EWS-Fli inh 60 (no result: TWEAK Fn14 block, TROY NFkB inh, EBV LMP1 NFkB) | DNA binder FP inactive
Cc1cc2c3c(c1)C(C)(c1ccccc1)CC(C)(C)N3C(=O)C21C(C#N)=C(N)OC2=C1C(=O)CC(C)(C)C2 (configuration not stated)	none (no result: EWS-Fli inh, LGR2 inh)
CCOC(=O)N1CCN(C(=O)c2ccc3c(c2)sc2nc(-c4ccc(OC)cc4)cn23)CC1	none (no result: EWS-Fli inh)
O=C(O)c1cccc(N/N=C/c2ccc(OC(F)(F)F)cc2)c1	EWS-Fli inh 74 | DNA binder FP inactive
O=C(Cc1nn[nH]n1)c1ccccc1O	EWS-Fli inh 68 | DNA binder FP inactive
O=C(Cc1ccc(Br)cc1)NC1CCCc2ccccc21 (configuration not stated)	none
Cc1ccc(C(=O)/C=C\C(=O)c2ccc(C)cc2)cc1	none
O=C(O)c1ccc(N/N=C/c2c[nH]c3ccccc23)cc1	EWS-Fli inh 69, TROY NFkB inh 53, LGR2 inh 59 | DNA binder FP inactive
C[C@H]1CN([C@@H](C)CO)C(=O)Cc2cc(NC(=O)Nc3ccc4c(c3)OCO4)ccc2O[C@H]1CN(C)C(=O)Nc1cccc2ccccc12	none (no result: TWEAK Fn14 block, TROY NFkB inh, EBV LMP1 NFkB)
CC(=O)c1ccc(N=Nc2ccc(C)cc2)cc1	TWEAK Fn14 block 68, EWS-Fli inh 52, TROY NFkB inh 61, LGR2 inh 73 | DNA binder FP inactive
